Screening data: PubChem BioAssay, National Center for Advancing Translational Sciences (NCATS)
Rows were chosen to be rich in hits. Some 21% of all compounds tested hit in one or more screens of this group.
Pf growth 48h: Primary qHTS for delayed death inhibitors of the malarial parasite plastid, 48 hour incubation. P. falciparum luciferase growth in erythrocytes, 48 h. Potency, µM (top dose mostly 28.7 µM), inactives show top-dose activity change, negative = inhibition, most hits filed as inhibitors. hit rate 5.9% among 310,000. AID 504832, 2011; note: potency is the fitted concentration of half-maximal effect; % is set by controls: 0 for no effect and ±100 for the full control effect
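A one-generation exposure of luciferase-tagged malaria parasites in RPMI 1640/Albumax erythrocyte culture, 37 C and 5% CO2. Inhibition is inferred from decreased luminescence after adding detection reagent.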
HCV inhibitor: qHTS Assay for Inhibitors of Hepatitis C Virus (HCV) | Potency, µM (series often up to 41.8 µM), without a hit: top-dose activity change, negative = inhibition, actives largely listed as inhibitors | Huh7.5.1 HCVcc-Cre infection, luciferase reporter, 44 h | hit rate 3.4% among 340,000; note: potency is the fitted concentration of half-maximal effect; % is set by controls: 0 for no effect and ±100 for the full control effect
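Antiviral activity was scored by luciferase reporter output from cells infected with HCVcc-Cre (~0.5 moi) in presence of compound, 44 h infection period, cells seeded 1,000/well 4 h prior.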
Cycloheximide cs: Cycloheximide Counterscreen for Small Molecule Inhibitors of Shiga Toxin | AID 2314, 2010 | hit rate 12% among 300,000 | max response, % | cell reporter, cycloheximide protein synthesis inhibition counterscreen; in the data active = max response mostly above about 13%, no sharp cut-off; inactive = mostly below about 14%; note: read at 38.3 µM for the half of the compounds with a filed dose; 0% is about no effect
HCMV antiviral: qHTS Assay for inhibitors of the human cytomegalovirus (HCMV); HFF cells, HCMV-luciferase reporter, 72 h; active compounds read low; activity change, negative = inhibition, % at 57.5 µM; hit rate 4.5% among 410,000; AID 1259415, 2018; in the data active = activity change below about -60%; inconclusive = no clear call, values can overlap the other calls; inactive = above about -39%; note: % is set by controls: 0 for no effect and ±100 for the full control effect
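Inhibition of viral replication was scored as loss of reporter luminescence in HFFs infected with HCMV-luciferase (MOI 1 PFU/cell) for 72 h; compounds tested at 2 doses, normalized to buffer and Salinomycin controls.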
Shiga toxin inh: A qHTS for Small Molecule Inhibitors of Shiga Toxin; Vero cells, Shiga toxin protein synthesis inhibition reporter; inhibition, % at 38.7 µM; hit rate 9.2% among 290,000; in the data active = inhibition mostly above about 28%, no sharp cut-off; inactive = mostly below about 43%; note: 0% is about no effect
Pf growth 96h: Primary qHTS for delayed death inhibitors of the malarial parasite plastid, 96 hour incubation; hit rate 6.9% among 320,000; Potency, µM (top dose mostly 28.7 µM), for the others: at the top dose activity change, negative = inhibition, hits mostly inhibitors; P. falciparum luciferase reporter growth, 96 h; AID 504834, 2011; note: potency is the fitted concentration of half-maximal effect; % is set by controls: 0 for no effect and ±100 for the full control effect
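P. falciparum expressing integrated firefly luciferase, in erythrocytes at 2% hematocrit, 0.05% parasitemia, incubated with compounds 96 h at 37 C, 5% CO2. Growth inhibition read as loss of luminescence; two-generation exposure targets delayed-death apicoplast inhibitors.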
Numbers without * were called inactive; i = inactive; ? = inconclusive; . = no result given; [ ] = another dose, or the depositor's remark. Unless noted, calls come from the whole dose curve; as a rule, active = well fitted inhibition curve with a large enough effect; inconclusive = small, poorly fitted or top-dose-only effect, or another doubt; inactive = no such curve, though single readings can be large or run the other way.

SMILES	Pf growth 48h	HCV inhibitor	Cycloheximide cs	HCMV antiviral	Shiga toxin inh	Pf growth 96h
O=c1c2ccccc2sc2ccc(NCCCN3CCOCC3)cc12	.	-11%[8.37 µM]	.	27	.	.
CCOC(=O)c1sc2nc(CSc3ccccc3)nc(N3CCC(C(N)=O)CC3)c2c1C	3.3µM*	?	10	?	27	4.1µM*
COc1ccc(N2CC(NC(=O)c3c(F)cccc3Cl)CC2=O)cc1OC (stereo not drawn)	.	.	.	15	.	.
COc1ccccc1N1CCN(CCN2C(=O)C3CCCN3C2=O)CC1 (stereo not drawn)	20%	9%	-2	-15	.	?
CCc1ccccc1NC(=O)Nc1cc(F)ccc1F	?	-18%	8	?	26	1%
Cc1ccn2c(NC(=O)c3ccco3)c(-c3ccccc3)nc2c1	-5%	3%	1	9	-5	4.1µM*
CC(C)(C)C(=O)CSc1nc2ccsc2c(=O)n1Cc1ccccc1Cl	.	.	.	-21	.	.
CCCCCN1C(=O)c2ccccc2[C@@]2(C(=O)OCC)Cc3cc(OC)ccc3[C@@H]12	.	.	.	-109*	.	.
COc1ccc2c(c1)c(=O)c(C(=O)c1ccccc1)cn2CC(=O)Nc1ccc2c(c1)OCO2	.	.	.	-103*	.	.
Cc1ccc(Nc2ncnc3onc(C)c23)cc1Cl	.	.	.	3	.	.
CCN(CC)c1ccc(CC2C(=O)N(C)C(=O)N(C)C2=O)cc1	?	0%	-3	.	-8	15%
CN(CC(=O)NCc1ccccc1Cl)S(=O)(=O)c1ccc2c(c1)c(=O)n(C)c(=O)n2C	.	.	.	-13	.	.
CC(C)C(=O)Nc1cccc(NC(=S)NC(=O)c2ccc3c(c2)OCO3)c1	?	-7%	-3	15	-20	-38%
CO[C@H]1C[C@@H]2CC[C@@H](C)[C@@](O)(O2)C(=O)C(=O)N2CCCC[C@H]2C(=O)O[C@H]([C@H](C)C[C@@H]2CC[C@@H](O)[C@H](OC)C2)CC(=O)[C@H](C)/C=C(\C)[C@@H](O)[C@@H](OC)C(=O)[C@H](C)C[C@H](C)/C=C/C=C/C=C/1C	1.5µM*	.	.	.	.	1.5µM*
O=C(Nc1ccc(Br)c(C(F)(F)F)c1)c1ccc(C(F)(F)F)cc1	?	?	36*	-97*	78*	?
Cc1ccc(Cn2cccc2/C=C2/C(=N)N3C=CSC3=NC2=O)cc1	2%	?	-2	29	-15	6.6µM*
Cc1cc(N2CCN(c3ccccc3Cl)CC2)n2cc(-c3ccccc3)nc2n1	?	?	7	14	-2	?
Cc1c(Cl)cccc1NC(=O)CCS(=O)(=O)c1ccc2c(c1)CC(C)N2C(=O)C1CC1 (stereo not drawn)	.	.	.	-30	.	.
COc1ccccc1CNS(=O)(=O)c1ccc(-c2cc(C)no2)cc1	?	?	-1	-60*	-7	-19%
CCCCC(=O)Nc1ccc(C(=O)NNC(=O)c2ccc(C)c(Br)c2)cc1	2%	11%	1	-20	-2	-7%
Cc1ccc2nc(NCCCN3CCOCC3)c(C=NCCCN3CCOCC3)c(=O)n2c1	5%	10%	9.9*	10	25	-3%
CCNC(=O)C1(C)CCN(C(=O)c2ccc3snnc3c2)C1 (stereo not drawn)	.	.	.	16	.	.
COCC(C)N=C1NN=C(c2ccc(NC(C)=O)cc2)CS1 (stereo not drawn)	86%	6%	22*	?	44	34%
COc1cccc(CN2CC(C(=O)NCCCc3ccncc3)CCC2=O)c1 (stereo not drawn)	11%	.	-4	32	-10	12µM*
Cc1ccc([N+](=O)[O-])cc1NC(=O)C(C)NS(=O)(=O)c1ccc(F)cc1 (stereo not drawn)	-17%	-15%	9	9	-17	14%
SMILES	Pf growth 48h	HCV inhibitor	Cycloheximide cs	HCMV antiviral	Shiga toxin inh	Pf growth 96h
COc1ccc(C(CNC(=O)c2cccc(Br)c2)N2CCCC2)cc1 (stereo not drawn)	.	?	-4	-8	-7	?
O=C(N/N=C/c1ccc([N+](=O)[O-])cc1)c1cc2ccccc2o1	-1%	16%	2	-38	-1	19%
CCOC(=O)C1(C)CCCCN1C(=O)c1ccoc1 (stereo not drawn)	.	.	.	40	.	.
Cc1ccc(S(=O)(=O)N(C)C)cc1NC(=O)CSc1nc2ncc(Cl)cc2[nH]1	?	2.5µM*	.	5	.	?
CN(CCCC1CCCC1)C(=O)CC1C(=O)NCCN1Cc1cccc(F)c1F (stereo not drawn)	?	17%	-5	-28	-4	?
NC(=O)c1cc([N+](=O)[O-])ccc1NCc1ccc(F)cc1	-23%	2.5µM*	.	-81*	.	?
O=c1c(Br)c(NCc2ccccc2)cnn1-c1ccc(F)cc1	21%	2%	26*	43	40*	12%
CCn1c2ccccc2c2cc(/C=N/O)ccc21	1%	11µM*	-3	-74*	1	-29%[5.75 µM]
Cc1ccc(N2C(=O)c3oc4cc(C)c(C)cc4c(=O)c3C2c2cccc(O)c2)nc1 (stereo not drawn)	.	.	.	7	.	.
COc1cc(NC(=O)c2ccc(F)cc2)c(OC)cc1Cl	28%	?	8	115	12	-7%
Cc1ccc(-c2noc(C3CCCN(C(=O)c4cccc(F)c4)C3)n2)cc1 (stereo not drawn)	-3%	?	22*	-19	19	42%
COc1ccc(C)cc1S(=O)(=O)Nc1cccc(-c2ccc(N3CCC(C)CC3)nn2)c1	.	.	.	29	.	.
CCOC(=O)c1sc2nc(C)nc(NCc3ccc(Cl)cc3)c2c1C	9.3µM*	?	23	-68*	14	?
CC(C)(C)C(=O)Nc1sc(-c2ccccc2)cc1C(=O)O	82%	7%	41*	-64*	112*	0%
COc1ccc(CCN(C)C(=O)COc2ccc(N(C)S(=O)(=O)c3ccc(C)cc3)cc2)cc1OC	9.3µM*	?	.	16	.	10µM*
CC1CC1C(=O)Nc1nc(-c2ccccn2)cs1 (stereo not drawn)	.	-11%	22*	3	20	3.7µM*
CC(C)C[C@H]1CNC(=S)N1CC1CCCN1C[C@H](Cc1ccccc1)N1C[C@H](Cc2ccc(O)cc2)N(CC2CCCCCC2)C1=S (stereo partly drawn)	.	6.3µM*	.	-101*	.	.
CCc1ccc(NC(=O)c2sc3nc(C)c(Cl)c(C)c3c2N)cc1	.	.	.	59	.	.
COc1ccc(-n2ncc3c(N4CCCCC4)ncnc32)cc1	-66%	?	-6	.	-23	-77%
CN(C(=O)c1ccc(NC(=O)Cc2cccc(NC(=O)C3CCN(C(=O)CCc4ccccc4)CC3)c2)cc1)C1CC1	.	.	.	9	.	.
Cc1cccc(CNC(=O)c2cnc3sc(N4CCOCC4)nn3c2=O)c1	.	.	.	-7	.	.
O=C(Cn1ncc2c(=O)oc3ccccc3c21)N1CCN(c2ccc(Cl)cc2)CC1	.	.	.	4	.	.
Cc1cccc(N2CCN(C(=O)c3nn(C)c4c3CSc3ccccc3-4)CC2C)c1 (stereo not drawn)	.	.	.	-62*	.	.
COc1cc(C(=O)OCC(=O)N2CCCC2=O)cc(OC)c1C	.	9%	.	-23	.	.
COc1ccc(NC(=O)C(CCCCNC(=O)OC(C)(C)C)NC(=O)OCc2ccccc2)cc1 (stereo not drawn)	?	1%	-3	-18	-2	0.59µM*
